± gives the standard deviation of the averaged measurements. Whole data set: some 25,000 sequences, median “ln(normalized median fluorescence intensity)” near 10, cut for the highest 2% near 12. Only a selection was taken, and the highest values are over-represented in it overall.

This experiment has as its system PfAP2-G AP2 domain (GST-tagged). The experiment is described as follows: gcPBM binding intensity (ln(normalized median fluorescence intensity)); higher = stronger DNA binding. The gist of the method: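 GST-tagged P. falciparum DNA-binding domains, expressed in E. coli (about 25 μg on average), were applied for 1 h to an Agilent 4 × 180k array of primer-extended double-stranded 36-bp intergenic genomic probes plus negative controls. The binding buffer was 1× PBS with 1% milk, 0.2 mg/ml BSA, 0.5% salmon testes DNA and 0.03% Triton X-100. Bound protein was detected with Alexa488 anti-GST antibody and scanned at 488 nm. Binding intensity is the highest Masliner-normalised natural-log median intensity across replicate spots of either probe orientation.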
For “TATTTATACATACGTACACACAAATATTAAAATATA [CACACA_site7004]”, the “gcPBM binding intensity (ln)” value amounted to 11.5 ± 0.96. As for “ATATAATGAAGTGAATGTACATATAAAATGTAAAAA [XGTACX_site8052]”, the “gcPBM binding intensity (ln)” value is 11.1 ± 0.43. On to “ATAAAAATAAACATACGTACTTACACGAATATACAT [XGTACX_site5989]”, for which the “gcPBM binding intensity (ln)” value was determined as 11.1 ± 0.65. On to “ATTTCATTTTATAAGTGTACAATAAAAAAAAAAAAA [XGTACX_site8677]”, for which the “gcPBM binding intensity (ln)” value worked out at 11.3 ± 1. Regarding “ATAAATTGTTCTTTTTGTGTAAACAGAATATTAAAA [CACACA_negctrl_site1022]”, the “gcPBM binding intensity (ln)” value is 10.1 ± 0.21. Consider “ATATATATATATATATGTACTAAATATTCATCCTTA [XGTACX_site6039]”, for which the “gcPBM binding intensity (ln)” value amounted to 11 ± 0.65. Regarding “TATTTTTCCATTGGGGGTACATGTGTTATATTTATT [XGTACX_site5914]”, the “gcPBM binding intensity (ln)” value amounted to 11.7 ± 0.88. The figure for “CACAAACACCCAAACACACACACACCGACATACATA [CACACA_site4410]” is 10.2 ± 0.27. As to “GATTTATACAAATATGTACACACTAATTATATATTA [CACACA_site8045]”, the “gcPBM binding intensity (ln)” value is 11.5 ± 0.87. The figure for “AATACAGATAATACAACACACAAGTAATATAAACCT [CACACA_site5900]” is 9.975 ± 0.021; for “TATACACATATATACACACACATATATAAATAAATA [CACACA_site7579]” it is 10 ± 0.23; for “TGAGTTCAACAAAGACGTACAAAACCAAAAATATAA [XGTACX_site8931]” it is 11.6 ± 0.93. For the sequence “ATCAAATAATAGCAAACACACAAAAAATAAAAAAAA [CACACA_site4146]”, the “gcPBM binding intensity (ln)” value is 9.96 ± 0.15. On to “ATATTTATATATATATGTACATATGTGTGTTTTTAT [XGTACX_site3956]”, for which the “gcPBM binding intensity (ln)” value was 10.9 ± 0.51. Take “TAAGGTTCATTAAAGTGTACACATAAATACCGTAAC [XGTACX_site8212]”: the “gcPBM binding intensity (ln)” value is 11.6 ± 0.95. Turning to “ATGAATATAAAATATACACACTTATATATCGAATGA [CACACA_site6240]”, the “gcPBM binding intensity (ln)” value was determined as 9.79 ± 0.13.

For the sequence “AAGGAAATATAATATACACACATAAGTGTACTTATA [CACACA_site4030]”, the “gcPBM binding intensity (ln)” value stood at 11.6 ± 1.1. In the case of “ACATATGACTATAATACACACTTGTATTATTAATAT [CACACA_site6951]”, the “gcPBM binding intensity (ln)” value was 9.98 ± 0.13. The figure for “ATTTATATTTAATATACACACATTATTTTTTTATAT [CACACA_site574]” is 9.955 ± 0.021. For “CTTTTGCCCAAAAAGGTACACACCACAAAGTACATA [CACACA_site8169]”, the “gcPBM binding intensity (ln)” value stood at 11.9 ± 1.2. Regarding “AATTTTATTTAAAGTGCATGTAAAATTAAAACTTTT [TGCATGCA_site989]”, the “gcPBM binding intensity (ln)” value was 10 ± 0.057. In the case of “AGAAAAATTATTTTGCGTACATATTTACAATAAAAA [XGTACX_site2144]”, the “gcPBM binding intensity (ln)” value amounted to 11.5 ± 0.75. In the case of “TAAAAAATAAATATATGTACGCAATAAATGTGTTAA [XGTACX_site4043]”, the “gcPBM binding intensity (ln)” value came out at 11.6 ± 1.1. The figure for “TTTTTTTTTTTTTACACACACAAAATATTATCTGTA [CACACA_site5378]” is 9.83 ± 0.42. Take “TTAAGAAAAAAAAAAAGTACACACATATAATATATA [XGTACX_site6268]”: the “gcPBM binding intensity (ln)” value came out at 11.6 ± 1.

For “TGAAAAATAAATAAATGTACATATATATATATATAC [XGTACX_site7310]”, the “gcPBM binding intensity (ln)” value was determined as 10.9 ± 0.49. “AACGATATAGGTACTACACACATTATGTCATCCTAT [CACACA_site7205]”: the “gcPBM binding intensity (ln)” value came to 11.2 ± 0.77.

On to “CAGGCGTGAAATATACGTACACACATTATTTATATT [XGTACX_site5337]”, for which the “gcPBM binding intensity (ln)” value amounted to 11.8 ± 0.94. In the case of “TTAATTTTATTTTTTTGTACACATAAATATTATAAA [XGTACX_site4680]”, the “gcPBM binding intensity (ln)” value was found to be 11.4 ± 0.91. On to “TTTTTTTTTTTTTAATGTACCCATGGGCACATAGGT [XGTACX_site486]”, for which the “gcPBM binding intensity (ln)” value came out at 11.4 ± 1. On to “ATAAATCATAAGGAGAGTACATAAATAAAATAATCA [XGTACX_site8825]”, for which the “gcPBM binding intensity (ln)” value amounted to 11.2 ± 0.71. Turning to “TAAATTATTTATAAAGCACACAAGAAAAAATAAAAT [CACACA_site2132]”, the “gcPBM binding intensity (ln)” value was 10.2 ± 0.092. For “TTTATATGTTTTAAGTGTACACATATAATGTATTTT [XGTACX_site3069]” the value was 11.6 ± 0.91; for “AAATTATTTCCGTGTACACATAAATATATATTTTAT [CACACA_site5121]”, 11.8 ± 0.83. Take “TATATTGCAAAAAGTACACACATAAATAAATACATA [CACACA_site6589]”: the “gcPBM binding intensity (ln)” value turned out to be 11.6 ± 1.1. The figure for “TTTTTTTTTTTTTAAACATGCATAATAAATATAATA [TGCATGCA_site265]” is 9.81 ± 0.35; for “GAATGGACGTTAGGGGGTACGTATAAAATTTATCAA [XGTACX_site683]” it is 11.7 ± 0.81; for “AAAAAAAAAAAAAGTACACACTTATAAAATATTATG [CACACA_site4639]” it is 11.6 ± 1.1. Regarding “GTATATTAATAAACATGTACACAATTTATTTATATT [XGTACX_site1012]”, the “gcPBM binding intensity (ln)” value stood at 11.5 ± 0.98. As for “AACTTTATACTTTTTTGTACTTAACCCTTACATTTT [XGTACX_site5798]”, the “gcPBM binding intensity (ln)” value turned out to be 11.1 ± 0.38.

“AAAATTTTTTACTTTACACACATTTTGTATATTTTG [CACACA_site1730]”: the “gcPBM binding intensity (ln)” value stood at 9.98 ± 0.23.

“GAGTTAATATTTAAAAGTACAAGATGAATGTAAAAA [XGTACX_site5810]”: the “gcPBM binding intensity (ln)” value is 11.3 ± 0.78. Take “AATAGTAAAAGATATACACACACCAAAAAATATAAT [CACACA_site5293]”: the “gcPBM binding intensity (ln)” value was determined as 10.2 ± 0.12. For “TTATTTTTTAGTAGTACACACTTTTTGTACCTTTTA [CACACA_site4503]”, the “gcPBM binding intensity (ln)” value was 11.8 ± 1.1. Consider “AAAAAAAAAATTAAAAGTACAGAAAATAAATAAATA [XGTACX_site7470]”, for which the “gcPBM binding intensity (ln)” value was 11.4 ± 0.82.

Source of the values: the supplement of paper PMC11417369.
